Source: PubChem BioAssay AID778 (Sanford-Burnham Center for Chemical Genomics, 2007)
Among all 96,000 compounds or so, about 20,000 (21%) were called active. Only a sample is shown. Values without a mark were called inactive.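 Rule for the calls: active = CYP2C19 inhibition above a set limit at 5 µM in the primary screen (cut at about 50% in these data); inactive = the rest.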

biological target: Cytochrome P450 2C19 (Homo sapiens) (UniProt P33261); experiment: blockers of cytochrome P450 2C19 activity – biochemical, luminescence, ADME assay, primary screen (AID 778); conditions: CYP2C19 Supersomes, luciferin-H EGE luminescence, 30 min; at 5 µM; hits give high values;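 note: plate controls were negative control wells for no effect and 2.5 mM tranylcypromine positive control for full effect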
Sequence (P33261 whole entry, looked up): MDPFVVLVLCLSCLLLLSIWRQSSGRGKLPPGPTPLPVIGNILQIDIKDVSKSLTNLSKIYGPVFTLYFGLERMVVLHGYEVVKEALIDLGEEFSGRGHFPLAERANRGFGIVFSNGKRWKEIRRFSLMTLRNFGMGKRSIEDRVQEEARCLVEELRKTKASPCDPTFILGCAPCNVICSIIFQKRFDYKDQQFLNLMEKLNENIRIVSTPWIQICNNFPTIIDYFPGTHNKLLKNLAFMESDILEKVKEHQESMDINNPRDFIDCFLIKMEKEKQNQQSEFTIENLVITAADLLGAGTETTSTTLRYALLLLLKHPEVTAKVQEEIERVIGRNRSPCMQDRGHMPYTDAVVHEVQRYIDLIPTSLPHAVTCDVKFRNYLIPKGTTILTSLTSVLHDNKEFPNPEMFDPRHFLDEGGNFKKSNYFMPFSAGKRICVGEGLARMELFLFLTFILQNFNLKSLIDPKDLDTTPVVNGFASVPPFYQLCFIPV

Compound	inhibition
O=C(O)c1ccc(COc2c(F)c(F)cc(F)c2F)o1	-3.2%
Cc1ccc(S(=O)(=O)Cn2nnnc2CN2CCN(Cc3ccc4c(c3)OCO4)CC2)cc1	24.5%
COc1ccc(Br)cc1S(=O)(=O)N1CCN=C1C	40.3%
COc1cc(OC)nc(NC(=O)CCl)n1	-19.8%
CCOc1cccc(SCc2noc(C(=O)NC(C)C)c2C(=O)O)c1	8.8%
Nc1ccc(SCCN2C(=O)c3ccccc3C2=O)cc1	94.6% (active)
COC(=O)CNC(c1ccccc1Cl)c1cc(Br)ccc1NC(=O)CCN1CCOCC1 (stereo not drawn)	-3.3%
CN1CCCc2cc(C#N)c(=O)[nH]c21	10.9%
Cc1ccc(OCC(O)CN2CCN(CC(O)COc3ccc(C)cc3Cl)CC2)c(Cl)c1 (stereo not drawn)	-5.7%
Cc1ccc(-c2noc(CSc3nnc(-c4cccs4)n3C)n2)cc1	23%
Cc1ccc2[nH]c3c(=O)n(Cc4ccccn4)cnc3c2c1	-0.8%
CSc1nc2ccc(S(=O)(=O)N3CCc4ccccc43)cc2s1	47.8%
COc1ccccc1-c1nc(C#N)c(N2CCC(C(N)=O)CC2)o1	-9.9%
N#Cc1ccc(CSc2nnc(-c3ccccn3)n2-c2ccc(Cl)cc2)cc1	18.3%
CN1/C(=C\C(=O)c2oc3ccccc3c2N)C(C)(C)c2ccccc21	47.9%
CCCOn1c(-n2nc(C)cc2C)nc2ccccc2c1=O	47.2%
CCN(CC)CC(=O)Nc1nn(-c2ccccc2)nc1C(N)=O	-19.9%
COc1ccc2oc(C)c(NC(C)=O)c2c1	13.5%
COC(=O)COc1ccc2oc(=O)cc(C)c2c1	3.6%
CC(C)OC(=O)c1cc(NC(=O)C2C3CCC(O3)C2C(=O)O)cc(C(=O)OC(C)C)c1 (stereo not drawn)	77.9% (active)
CCC(C)(C)n1nnnc1C(c1cccs1)N1CCN(Cc2ccccc2)CC1 (stereo not drawn)	61.8% (active)

Compound	inhibition
Cc1nn2c(c1-c1ccccc1)N=C(c1ccco1)CC2c1ccccc1 (stereo not drawn)	66.2% (active)
COc1cc(OC)c(C(=O)NC2CC(C)(C)NC(C)(C)C2)cc1OC	-7.8%
CCOC(=O)N1CCC(O)(c2cc(C)c(C)cc2C)CC1	43.5%
COc1ccccc1-n1cnc2cc(NS(=O)(=O)c3ccccc3)ccc21	64.8% (active)
CC(=O)c1cccc(NC(=O)Nc2ccc(C)cc2)c1	-13.3%
Cc1nc2nc(COc3ccccc3)[nH]n2c(=O)c1C	-11.1%
O=C(CSc1ccccc1)Nc1ccc(NC(=O)c2ccco2)cc1	22%
CCCC(=O)C1CCN(Cc2ccccc2)CC1	30.5%
Cc1ccc(/C=N/NC(=O)c2sccc2OCc2ccc(F)cc2)cc1	-8.9%
O=C(OCCO)c1cc(Cl)c(C(=O)OCCO)cc1Cl	15.6%
ONC(=Nc1ccc(Cl)cc1)c1ccccc1Cl	84.3% (active)
CCN(CC(=O)NC(C)C)C(=O)CCNC(=O)c1ccc(Cl)cc1	10.5%
CCN1CCc2c(C#N)c(NCc3ccccc3)nc(NCCO)c2C1	9%
COC(=O)c1c(NC(=O)CSc2nncs2)sc2c1CCCCC2	82.9% (active)
COc1ccc(CN2CN(C(C)C)CSC2=S)cc1	8.5%
COc1ccc(CCN=C2SCC(=O)N2C)cc1OC	88.2% (active)
N#C/C=C\Oc1ccc(Cl)cc1N	-2.6%
O=C(NNS(=O)(=O)c1ccc(Cl)cc1)C1CCN(Cc2ccccc2)CC1	6%
CN(C)/C=C/C(=O)c1ccccc1F	-7%
CC(C)OC(=O)C(C#N)c1nc2ccccc2nc1N1CCN(Cc2ccc3c(c2)OCO3)CC1 (stereo not drawn)	2.4%
Cc1ccc(-n2c(Cc3cccs3)nnc2SCC(=O)OC(C)C)cc1	98.1% (active)

Compound	inhibition
O=C(NC1CCCCC1)c1ccc(CNc2c(N3CCOCC3)c(=O)c2=O)cc1	9.7%
CCCc1cc(=O)[nH]c(SCC(=O)OCc2ccccc2)n1	55% (active)
CCCCCN1CC(O)=C(c2ccccc2)C1=N	-0.3%
Cn1c(=O)cc(OCCCC(=O)N2CCN(c3ccccn3)CC2)c2ccccc21	30.2%
CC(=O)Nc1cccc(Oc2cc(C#N)c(C#N)cc2N2CCOCC2)c1	5.2%
O=C(Nc1cc2c3c(c1)C1CCCC1CN3CC1CCCC21)c1ccc([N+](=O)[O-])cc1 (stereo not drawn)	28.2%
Cc1csc(OCC(=O)Nc2ccc(C)c(C)c2)n1	15.8%
O=C(CSc1nnc(-c2cccs2)n1-c1ccccc1)NCc1ccco1	62.1% (active)
CCN(CC)S(=O)(=O)c1ccc(N2CCOCC2)c(C(=O)O)c1	9.1%
O=C(CSc1nnc(-c2ccc(NS(=O)(=O)c3ccccc3)cc2)o1)NCC1CCCO1 (stereo not drawn)	46.1%
COc1ccc(C)cc1NC(=O)CSc1nc(SC)ns1	35.5%
CCN(CC)S(=O)(=O)c1cccc(C(=O)Nc2ccccc2)c1	53.4% (active)
Cc1cc(NC(=O)CN2CCCC(C)C2)n(-c2nc3ccccc3s2)n1 (stereo not drawn)	-3.6%
COc1ccccc1OCCOc1ccc(/C=N/n2cnnc2)cc1	38.5%
CC1CCC(N2CC(=O)N(Cc3ccc4c(c3)OCO4)C(c3ccc(F)cc3)C2=O)CC1 (stereo not drawn)	20.3%
CCCS(=O)(=O)N1CCC(C(=O)NCCCN(C)Cc2ccccc2)CC1	6.8%
COc1ccc(CCn2nnnc2C(c2ccccc2)N2CCN(C)CC2)cc1OC (stereo not drawn)	2.7%
CCOC(=O)C1=C(CSc2nccn2C)NC(=O)NC1c1ccc(OC)cc1 (stereo not drawn)	31.3%
CNC(=O)c1csc(-c2ccccc2)n1	23.7%
N#Cc1cccc(NC(=O)CCC2CCCC2)c1	73.6% (active)
O=C(CCS(=O)(=O)c1ccccc1)Nc1nc2c(s1)CCCC2	73.9% (active)
